Source: PubChem BioAssay AID540317 (National Center for Advancing Translational Sciences (NCATS), 2011)
Hit rate of the full screen: of about 390,000 compounds, about 2,200 (0.56%) were called active. Not shown: some 3% with an inconclusive outcome. This is one part of a sample in which actives are shown more often than they occur. Calls follow the shape of the dose curve; as a rule, active = well fitted inhibition curve with a large enough effect; inconclusive = small, poorly fitted or top-dose-only effect; inactive = no such curve, though single readings can be large or run the other way.

Target: Chromobox protein homolog 1 (Homo sapiens) (UniProt P83916)
Sequence (P83916 whole entry, looked up): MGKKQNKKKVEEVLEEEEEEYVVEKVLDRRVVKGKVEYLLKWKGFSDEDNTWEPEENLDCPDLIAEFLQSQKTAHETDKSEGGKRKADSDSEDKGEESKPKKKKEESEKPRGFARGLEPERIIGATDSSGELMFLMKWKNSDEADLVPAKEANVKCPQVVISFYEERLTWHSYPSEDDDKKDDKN
Assay: HTS for Inhibitors of HP1-beta Chromodomain Interactions with Methylated Histone Tails; also: nearly all actives have a fitted effect of over 70% in size
Details: AlphaScreen HP1-beta / biotin-H3K9me3 peptide binding; series mostly up to 114 µM; activity change, negative = inhibition: at the top concentration
Excerpt: As our understanding of epigenetics expands, it is becoming clear that players in this field are potential targets for drug development. This area of epigenetic therapy has established applications for the treatment of cancer and neurological diseases. We have been involved in this field for a number of years and have performed high-throughput screens to identify the first small molecule inhibitors of protein methyltransferases. These methyltransferases target multiple substrates, and thus regulate many arms of an epigenetic pathway. The methylation of different substrates often generates docking sites for effector proteins that harbor binding domains (chromo, tudor, PHD, MBT and ANK repeats). It has been proposed that the binding sites generated for different proteins by these post-translational modifcations mediate downstream effects on chromatin. Consistent with this theory, di- and tri-methylation of histone H3K9 facilitates the binding of heterochromatin protein HP1. The HP1 protein harbors a chromodomain that is responsible for the methyl-dependent interaction between HP1 and lysine 9 of histone H3. HP1 was first described in flies as a heterochromatin associated protein that can regulate gene silencing. It harbors a chromodomain that binds H3K9me3. In addition, it harbors a chromoshadow domain that interacts with a large number of proteins that are involved in heterochromatin formation and gene repression. There are three highly related HP1 isoforms. All three variants are associated with pericentric heterochromatin and it is not clear whether they have specific or redundant functions. MPP8 is also involved in the repression of gene in euchromatic regions (unpublished data) and like HP1 its chromodomain binds H3K9me3. MPP8 harbors an ankyrin repeat region that is likely involved in binding and recruiting interacting proteins with transcriptional repressive function, much like the chromoshadow domain of HP1 does. We hypothesize that by inhibiting specific protein-protein interactions we will be able to develop compounds that block a single arm of an epigenetic pathway. The specificity attained by blocking a single protein-protein interaction will be far greater than that attained by blocking the enzyme that regulates one of many interactions. Low-affinity protein-protein interactions (Kd in the single- to double-digit micromolar range) such as those discussed here have been very difficult to assay by traditional techniques such as fluorescence polarization or fluorescence resonance energy transfer. We have developed a sensitive chemiluminescence-based assay (Quinn, et al. 2009), which serves as the starting point for this project. The following is a validation assay to identify lead compounds that can block methyl-dependent protein-protein interactions (specifically HP1-beta), which can be used as probes to analyze these methyl-driven interactions and perhaps even developed into targeted epigenetic therapies. NIH Chemical Genomics Center [NCGC] NIH Molecular Libraries Probe Centers Network [MLPCN] MLPCN Grant: DA031087 Assay Submitter (PI): Mark Bedford, University of Texas, Medical Anderson Cancer Center, TX
To each well, 2 uL of HP1-beta protein (final 50 nM) and 1 uL biotinylated histone peptide trimethylated at Lys9 [b-H3(1-18)K9me3] (final 50 nM) was added in 1x PBS buffer, pH 7.4, containing 0.01% Tween-20 using a nanoliter dispenser. Formation of a protein-peptide complex proceeded at room temperature for 30 min. A Kalypsys pin-tool was employed to transfer 23 nL of library compound solution in DMSO to each well. Aurintricarboxylic acid (ATA) was used as an intraplate control with a 12-point titration in duplicate. Following a 30 min incubation of the protein-peptide complex with compounds at room temperature, a mixture of 40 ug/mL each streptavidin-coated donor and nickel chelate acceptor AlphaScreen beads (final 10 ug/mL) was added in a 1 uL dispense for a final volume of 4 uL. […]
Potency is read from the fitted curve at half-maximal effect.

Potency, active:
COc1ccc(/C=C2/C(=O)N(c3ccccc3)N=C2C)c(OC)c1 12.6 µM
Oc1ccc(CNc2ccccc2O)cc1 50.1 µM
CC1CCN(C(=S)c2ccc(-c3ccc(Cl)cc3Cl)o2)CC1 22.4 µM
Cc1cccc(-n2c(N)c(C(=O)N3CCN(C)CC3)sc2=S)c1 7.94 µM
CCN1/C(=C/C(=S)Nc2ccccc2)Sc2ccccc21 50.1 µM
O=S(=O)(Nc1ccc(O)c2ccccc12)c1ccc(OC(F)(F)F)cc1 44.7 µM
CCN(CC)S(=O)(=O)c1cccc(-c2n[nH]c(=S)n2/N=C/c2ccc(C(=O)OC)cc2)c1 50.1 µM
COC(=O)/C=C\C(=O)Nc1cccc([N+](=O)[O-])c1 10 µM
O=C(O)C(c1ccccc1)N1C(=O)/C(=C\c2ccc(-c3cccc(Cl)c3)o2)SC1=S (centres undefined) 39.8 µM
O=[N+]([O-])c1ccc(Oc2ccc(F)cc2Br)c2ccncc12 50.1 µM
Cc1ccc(NN=Nc2nc3c([nH]2)c(=O)n(C)c(=O)n3C)cc1 35.5 µM
NC1=NOC(=O)C1C1CCCCC1 (centres undefined) 5.01 µM
Cc1sc(NC(=O)C2C3CCC(O3)C2C(=O)O)c(C(=O)OC(C)C)c1-c1ccc(Cl)cc1 (centres undefined) 4.47 µM
COc1ccc(N2CCN(Cc3ccc(Br)s3)CC2)cc1 17.8 µM
N#Cc1c(N2CCCCC2)nc(N)c2c(N)nc(SCC(=O)O)cc12 35.5 µM
CC(=O)N1CC[n+]2c(-c3ccc([N+](=O)[O-])cc3)csc21 10 µM
CSc1nnc(SCc2nc3sc(C(=O)O)c(C)c3c(=O)[nH]2)s1 50.1 µM
CSC1=N/C(=C\C=C\c2cccs2)C(=O)S1 28.2 µM
COc1cc2c3c(c1)/C(=C1/SC(=S)NC1=O)C(=O)N3C(C)(C)C=C2C 10 µM

Activity change, negative = inhibition, inactive:
COc1ccc(Cl)cc1NC(=O)CN(C)CC(=O)Nc1ccc2c(c1)OCO2 26.1%
CCC(C)c1ccc2oc(-c3ccc(NC(=O)c4cc5ccccc5o4)cc3)nc2c1 (centres undefined) 5.45%
CCCOC(=O)c1c(NC(=O)c2cc3nc(-c4ccc(OC)cc4)cc(C(F)(F)F)n3n2)sc2c1CCCC2 5.34%
COc1ccc(-c2nc3scc(CCNS(=O)(=O)c4cc(F)ccc4OC)n3n2)cc1OC -5.93%
CCOc1ccc(S(=O)(=O)NCCC(=O)NCC2CCCO2)cc1 (centres undefined) 27.3%
O=C(NCCc1ccccc1)c1cnc2sc(N3CCCC3)nn2c1=O -3.36%
COc1ccc(N2CCN(C(=O)c3cccs3)CC2)cc1 15.7%
O=C(CNS(=O)(=O)c1cccs1)N1CCN(c2ccccc2Cl)CC1 4.55%
O=S(=O)(NCCS(=O)(=O)N1CCN(c2ccccc2)CC1)c1ccc(Cl)cc1 22.9% [at 57 µM]
Cc1ccc(CNS(=O)(=O)c2ccc(-c3cc(C(F)(F)F)on3)s2)cc1 48.9%
O=C(NCc1ccccn1)[C@]1(C(F)(F)F)C[C@H](CCc2ccccc2)CCCO1 21.8%
CC(C)OC(=O)c1cc(NC(=O)C2C3CCC(O3)C2C(=O)O)cc(C(=O)OC(C)C)c1 (centres undefined) 38.1%
COc1ccc(C2Nc3ccc(NC(=O)COC(C)=O)cc3C(=O)N2Cc2ccccc2)cc1COc1ccc(NC(C)=O)cc1 (centres undefined) 33.9%
CC(=O)Oc1ccc(C(C)=O)c2c1OCCO2 12.1%
CSc1nc(-c2ccccc2Cl)nc2c1Cc1c(CO)cnc(C)c1O2 14.1%
CCOc1ccccc1NC(=O)Cn1c2ncccc2c(=O)n1-c1ccc(C)c(C)c1 15.2%
CCN(CC)Cc1nc2sc(C)c(C)c2c(=O)[nH]1 28.7%
COc1ccc(Cc2nnc(SCC(=O)c3cccc([N+](=O)[O-])c3)n2C)cc1 8.15%
O=S(=O)(c1ccc(Cl)cc1)c1nnn2c1nc(NC1CCCC1)c1sccc12 20.5%
Cc1ccc(C(=O)COC(=O)CCCC(=O)NC2CCCCC2)cc1[N+](=O)[O-] 19.2%
CCOc1cccc(CC(=O)N2CCc3c([nH]c4ccccc34)C2c2ccc(F)cc2)c1OCC (centres undefined) -8.88% [at 57 µM]
COc1ccc(-c2ccc(OC)c(C3C4C=CCC(C)C4C(=O)N3Cc3ccccc3)c2)cc1C (centres undefined) 63.4%
Cc1ccc(-c2nnc3ccc(SCC(N)=O)nn23)cc1 32%
COc1cccc(Nc2nc3ccccc3c3nncn23)c1 48.6%
CC(C)(C)c1ccc(/C=C/C(=O)NC2CCS(=O)(=O)C2)cc1 (centres undefined) 25.9%
CCCSc1ncc(Cl)c(C(=O)Nc2c(C(=O)Nc3ccccc3)oc3ccccc23)n1 47.9%
CC/C=C/C(=O)N1CC2(CC(c3cccc(NC(=O)CC)c3)=NO2)C[C@H]1C(N)=O (some centres undefined) 67.8%
CCN1C(=O)c2ccccc2Sc2ccc(NC(=O)Cc3ccc(OC)cc3)cc21 6.32% [at 57 µM]
Cc1ccc(C(=O)CC2(O)C(=O)N(CCc3ccccc3)c3ccc(Br)cc32)cc1 (centres undefined) 7.9%
COC(=O)c1ccccc1NS(=O)(=O)c1ccc2c(c1)CCCN2C(C)=O 21.1%
Cc1noc(C)c1S(=O)(=O)Nc1ccc(C(=O)N2CCN(c3ccc(F)cc3)CC2)cc1 27.9%
Cc1ccc(Cc2nc3ccccc3nc2SCC(=O)Nc2cccc(C(F)(F)F)c2)cc1 24% [at 57 µM]
Cc1ccc(NC(=O)NC(C)c2c(-n3cccc3)sc(C)c2C)c(C)c1 (centres undefined) 15.9%
Cc1cc(C)cc(NC(=O)CSc2nc3nccnc3c(=O)n2CCc2c[nH]c3ccccc23)c1 19.8%
COc1cccc(-c2n[nH]c3c2C(c2cccc(O)c2)N(C)C3=O)c1 (centres undefined) 10.2%
COCCCn1c(SCC(=O)NC2CCCC2)nnc1-c1ccccc1 52.1%
Cc1ccc(CNC(=O)C2(C(F)(F)F)C/C(=C\CCO)CCCO2)o1 (centres undefined) 49.9%
COc1ccc(C2/C=C\CN(C(=O)c3ccc(C)cc3)C(Cc3ccccc3)C(=O)N2Cc2ccc(F)cc2)cc1 (centres undefined) 17.1%
COc1ccc(CCC(=O)NCCc2csc(-c3ccc(Cl)cc3)n2)cc1 9.83% [at 57 µM]
COc1ccc(S(=O)(=O)NCC(c2ccc(C)cc2)N2CCN(C)CC2)cc1OC (centres undefined) 24.5%
COc1cccc(CNC(=O)CSc2c3c(nc4cc(Cl)ccc24)CCCC3)c1 47.5%
Cc1ccc(C(=O)Nc2ccccc2F)cc1S(=O)(=O)N1CCOCC1 39.4%
O=C(c1cccs1)c1cn(CCOc2ccc(Cl)cc2)c2ccccc12 17.6%
CCn1c2ccccc2c2nnc(N3CCN(c4cc(C)ccc4C)CC3)nc21 20.6%
O=C(Nc1ccc(CSc2ccccc2)cc1)c1ccc(CN2CCOCC2)cc1 25.2%
CCOc1ccc(Nc2nc(Cc3nnc(SCC(=O)NC4CCCC4)n3C)cs2)cc1 14.3%
O=C(Cn1ncn2nc(-c3cccs3)cc2c1=O)NCc1cccc(Br)c1 38.2%
Cc1cccc(N2CCN(C(=O)Cn3ncc4c5ccccc5n(C)c4c3=O)CC2C)c1 (centres undefined) 36.1%
CC1CCN(S(=O)(=O)c2ccc3c(c2)N(CC(=O)NCCc2ccccc2)C(=O)CO3)CC1 10.4%
COc1ccc(S(=O)(=O)NCC(c2ccc(N(C)C)cc2)N2CCCC2)cc1 (centres undefined) 6.18%
COc1ccc(-c2nc3c4ccccc4n(CC(=O)Nc4ccc(C(C)=O)cc4)c(=O)n3n2)cc1 35.1%
CN(C)c1ccc(S(=O)(=O)NCC(=O)NCC2CCCCC2)cc1[N+](=O)[O-] -11.4%
CCOc1ccc(CNC(=O)Cn2cc3c(n2)-c2c(oc(C(=O)N4CCCC4)c2C)CC3)cc1 34.9%
CCC(=O)N1CCc2cc(S(=O)(=O)NC(CC(C)C)C(=O)NCCc3cccc(C)c3)ccc21 (centres undefined) 37.5%
COc1ccc(/C=C/c2noc(-c3ccccc3O)n2)cc1OC 14%
Cc1ccc(NC(=O)Nc2sc3nc4n(c(=O)c3c2C)CCC(C)CC4)c(Cl)c1 (centres undefined) 61.7%
COc1ccc(/C=N/n2c(C)cc(C)cc2=O)cc1 17.3%
O=C1CC(c2ccccc2)CC2=C1C(c1ccco1)n1nc(C(F)(F)F)nc1N2 (centres undefined) 8.1%
COc1ccc(CNC(=O)c2ccc3c(O)c(S(=O)(=O)c4ccccc4)c(=O)[nH]c3c2)cc1 19.6%
COc1ccc(-c2cccc(NS(=O)(=O)c3cc(C)c(OC)c(C)c3C)c2)nn1 21.1% [at 57 µM]
COC(=O)c1ccc(NC(=O)CCc2c(C)nn(-c3ccc(N4CCCC4)nn3)c2C)cc1 39.1%
CCn1c(SCC(=O)NC2CC2)nnc1-c1ccncc1 17.1%
Cc1ccc2nc(COc3cccc(NC(=O)c4cccc(Cl)c4)c3)cc(=O)n2c1 18.7% [at 57 µM]
CCOCCCNC(=O)c1c(NC(=O)Cc2coc3c(C)c(C)ccc23)sc2c1CCC2 18%
Cc1ccccc1CNC(=O)c1cccc(NC(=O)c2nsc3ccccc23)c1 27.1% [at 57 µM]
CCN(C(=O)Cn1cnc2sc(C)c(S(=O)(=O)N3CCN(c4ncccn4)CC3)c2c1=O)c1ccccc1F 46.6%
CC1(C)C/C(=N/Nc2ccc([N+](=O)[O-])cc2[N+](=O)[O-])C(C)(C)O1 -6.49%
CCOc1ccccc1NC(=O)CSc1ncc(S(=O)(=O)c2ccc(C(C)(C)C)cc2)c(=O)[nH]1 15.9%
CCOC(=O)C1=C(NC(=S)NC(=O)c2ccccc2)c2ccccc2CC1(C)C -12.5%
Cc1ccccc1CNC(=O)CCCn1nc(C)c2sc3ccccc3c2c1=O 47.8%
C=CCCN(C(Cc1ccccc1)C(=O)OC)S(=O)(=O)c1cc(Br)ccc1Br (centres undefined) 59.4%
C=C1CCN(C(CC(C)C)C(=O)NCc2cc(OC)c(OC)c(OC)c2)S(=O)(=O)c2ccccc21 (centres undefined) 23.6%
COC(=O)c1cc(NC(=O)c2cnc(SC)nc2-c2ccccc2)cc(C(=O)OC)c1 36.3%
O=C(NCCc1ccc(Cl)cc1)C1CCCN1C(=O)NCc1ccccc1 (centres undefined) 26.5%
CCc1ccccc1N1C(=O)CN(S(=O)(=O)CC)CC1(C)C(=O)NC1CCCCC1 (centres undefined) 39.3%
COc1ccc(N2CCN(S(=O)(=O)c3cc(Br)cnc3N)CC2)cc1 21.5%
CCCCNC(=S)N/N=C1\CCCCc2ccccc21 -0.0404%
Cc1cc(C)cc(NC(=O)c2cnc3sc(N4CCCC4)nn3c2=O)c1 38.7%
CCOc1ccc(C2C(C(=O)Nc3ccc(Cl)cc3)=C(C)Nc3nc(C(F)(F)F)nn32)cc1 (centres undefined) 0.0785%
Cc1ccc(CCNC(=O)c2nnc(Cc3cccc(F)c3)o2)cc1 -11.4%
